# The list is not random: actives were taken first. Their share in the collection is about 2.2%.
# SMARCA2 activ: SMARCA2 function activation, primary screen | MG213 cells, MMTV-luciferase reporter, dexamethasone, overnight | activation, % at 9.1 µM | hit rate 1% among 370,000 | AID 652017; in the data active = activation above about 7.8%;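 also: 0% = vehicle wells and 100% = reference activator wells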
# GalR3 antag: human GalR3 antagonism; HEK293 GalR3-CNG cAMP membrane potential fluorescence; galR3 body fused to GalR1 C-terminus; hit rate 0.44% among 360,000; inhibition, % at 3 µM; O60755; AID 651719;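 active = inhibition above the screen-wide average plus 3 SD, cut at about 13% in these data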;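 also: forskolin and galanin both at EC90 stimulate the cells; cAMP rise reported by CNG channel membrane potential dye signal; 0% = forskolin plus galanin with DMSO and 100% = forskolin alone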
# Target sequence (O60755 1-299 limits assumed): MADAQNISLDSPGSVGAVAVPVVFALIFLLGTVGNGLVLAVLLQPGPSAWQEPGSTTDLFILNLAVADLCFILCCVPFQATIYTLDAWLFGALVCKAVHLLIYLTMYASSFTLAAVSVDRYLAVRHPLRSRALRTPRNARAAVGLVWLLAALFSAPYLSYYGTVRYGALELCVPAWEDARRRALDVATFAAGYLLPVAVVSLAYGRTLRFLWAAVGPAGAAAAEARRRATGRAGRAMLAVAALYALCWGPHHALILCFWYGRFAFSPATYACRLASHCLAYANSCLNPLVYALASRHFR
# HIF act: HIF pathway transcriptional activation; hit rate 0.32% among 300,000; activation, % at 7.5 µM (by protocol); U2OS HRE-luciferase reporter, luminescence; normalized: DMSO 0%, desferrioxamine 100%;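 active = mean activation of at least 10% of the iron chelator positive control signal, with at least half of replicates also reaching 10%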
# GAA850 FXN act: activators of GAA850 frataxin (FXN) promoter; HEK293 lucGAA850 FXN promoter luciferase reporter, 24 h; percent of 10 µM SAHA response; activation, % at 6 µM; hit rate 0.56% among 360,000; AID 540364;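 active = activation above the average of all compounds screened plus 3 SD, cutoff fixed separately per campaign, cut at about 7.5% in these data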;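 also: 0% = DMSO wells and 100% = 10 µM SAHA wells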
# Hsp70 act: switches on Hsp70 transcription | HeLa Hsp70 promoter luciferase reporter, luminescence; scaled: vehicle 0, proteasome-inhibitor control 100% | activation, % at 10 µM | hit rate 0.04% among 200,000 | AID 1203;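 active = activation above the mean across all tested compounds plus 3 SD, cutoff set per campaign, cut at about 5.5% in these data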;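 also: 100% = MG132 at 30 µM as the positive control and 0% = DMSO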
# GalR3 conf: confirmation of human galanin receptor 3 antagonists; shares compounds with GalR3 antag; HEK293 GalR3 CNG cAMP biosensor, membrane potential fluorescence; galR3 fused to GalR1 carboxy tail; challenged with forskolin and galanin at EC90; inhibition, % at 3 µM; hit rate 59% among 1,600; AID 652245;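 active = inhibition above the primary screen's cutoff, the mean inhibition of all screened compounds plus 3 SD, cut at about 13% in these data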;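 also: 0% = forskolin plus galanin and 100% = forskolin alone with DMSO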
# CNG parental: counter-screen for GalR3 antagonists: nonspecific agonists in parental HEK-CNG cells. activation, % at 3 µM. hit rate 10% among 1,600. AID 652268. HEK293-CNG parental cells, cAMP membrane potential fluorescence; normalised: DMSO wells 0%, forskolin wells 100%. shares compounds with GalR3 antag; in the data active = activation above about 1.3%
# SMARCA2 conf: confirmation of SMARCA2 (BRM) function activators. shares compounds with SMARCA2 activ. MG213 cells, MMTV-luciferase with dexamethasone, luminescence, overnight; MG213 cells expressing E1A, Rb sequestered; DMSO wells 0%, reference activator 100%. activation, % at 9.1 µM. hit rate 30% among 3,500;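 active = activation above its plate's cutoff, the mean activation of tested wells plus 3 SD, cut at about 7.9% in these data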
# VP16 Luc act: activates GAL4-VP16 luciferase, flagging SMARCA2 activator hits; HEK293 GAL4-VP16 pG5luc reporter, luciferase luminescence; scaled: DMSO wells 0%, SAHA wells 100%; shares compounds with SMARCA2 activ; hit rate 41% among 3,500; activation, % at 9.1 µM;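 active = activation above the solvent-only control well mean plus 3 SD, averaged across control plates, cut at about 5.2% in these data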
# Numbers without * were called inactive; · = not tested or not shown.
SMILES,SMARCA2 activ,GalR3 antag,HIF act,GAA850 FXN act,Hsp70 act,others
CC(C)S(=O)(=O)N1Cc2ccc(Br)cc2-n2nncc2C1,-6,-8,·,·,·,
O=C(CNCc1c(F)cccc1F)N1CCC2(CC1)OCCO2,8.6*,·,·,·,·,SMARCA2 conf=16*;VP16 Luc act=3
CC(Cc1ccccc1)/[N+]([O-])=C\c1ccc(C(F)(F)F)cc1 (configuration not stated),9.2*,-3,2,3,·,SMARCA2 conf=11*;VP16 Luc act=6.3*
CN[C@H](C)[C@H](O)c1ccccc1,·,·,0,2,0,
NC(=O)c1c(Br)n(C2OC(CO)C(O)C2O)c2ncnc(N)c12 (configuration not stated),-2,-3,·,-6,·,
Oc1ccc(C[C@H]2NCCc3cc(O)c(O)cc32)cc1O,3,37*,0,2,·,GalR3 conf=53*;CNG parental=2.5*
O=S(=O)(c1ccc(Cl)cc1)N1Cc2ccc(Br)cc2-n2nncc2C1,-5,-9,·,·,·,
N#Cc1c(Br)n(C2OC(CO)C(O)C2O)c2ncnc(N)c12 (configuration not stated),63*,-4,·,0,·,SMARCA2 conf=52*;VP16 Luc act=-1
CC(NCC#Cc1ccccc1)C(O)c1ccccc1 (configuration not stated),-5,16*,-1,3,0,GalR3 conf=35*;CNG parental=1
CCOC(=O)[C@]12Cc3ccc(C)cc3[C@H]1N(C1CCCCC1)C(=O)c1ccccc12,-7,6,·,·,·,
COc1cc2c(c3oc4cccc(O)c4c(=O)c13)[C@@H]1C=CO[C@@H]1O2,-2,·,·,·,·,
CCOC(=O)[C@]12Cc3cc(Cl)ccc3[C@H]1N(C1CCCCC1)C(=O)c1cc(OC)ccc12,-10,20*,·,·,·,GalR3 conf=46*;CNG parental=4.3*
C=C1C(=O)O[C@H]2C[C@@H](C)[C@@H]3C=CC(=O)[C@@]3(C)C[C@H]12,-8,-5,7,·,·,
CN(C)C(=O)Oc1ccc(OC(=O)c2ccccc2)cc1,11*,0,·,2,0,SMARCA2 conf=8.2*;VP16 Luc act=-1
O=[N+]([O-])c1ccc(N(CCO)CCO)c2c1no[n+]2[O-],15*,-4,·,-9,·,SMARCA2 conf=13*;VP16 Luc act=1
C=C1C(=O)OC2C1CCC(C)C1(O)C=CC(=O)C21C (configuration not stated),8.4*,6,·,-13,·,SMARCA2 conf=15*;VP16 Luc act=2
C=C1C(=O)C(C)=C2C(=O)N3Cc4[nH]c5ccccc5c4CC3(C(=O)OC)C12 (configuration not stated),9.2*,·,·,·,·,SMARCA2 conf=7;VP16 Luc act=3
CCOC(=O)[C@]12Cc3cc(C)ccc3[C@H]1N(C1CCCCC1)C(=O)c1ccccc12,-6,34*,·,·,·,GalR3 conf=58*;CNG parental=1
O=C(CNS(=O)(=O)c1cccs1)N1CCC2(CC1)OCCO2,4,-1,1,1,0,
COc1ccc(-n2nnnc2C(c2cc3ccccc3o2)N2CCC(n3c(=O)[nH]c4ccccc43)CC2)cc1 (configuration not stated),-9,42*,·,·,·,GalR3 conf=27*;CNG parental=0
CC(NC(=O)OCc1ccccc1)P(=O)(Oc1ccccc1)Oc1ccccc1 (configuration not stated),-1,·,·,·,·,
NC(=O)c1cn(C2OC(CO)C(O)C2O)c2ncnc(N)c12 (configuration not stated),-13,81*,-3,-11,-1,GalR3 conf=81*;CNG parental=0
Nc1c(C(=O)NCc2ccco2)c2nc3ccccc3nc2n1CCN1CCCCC1,8.8*,-7,0,-1,-1,SMARCA2 conf=4;VP16 Luc act=-1
COc1ccc(OC(=O)N(C)C[C@H]2OCc3cnnn3CCCC(=O)N([C@@H](C)CO)C[C@@H]2C)cc1,2,-5,·,·,·,
CNC(C)Cc1ccccc1 (configuration not stated),2,2,·,-1,·,
SMILES,SMARCA2 activ,GalR3 antag,HIF act,GAA850 FXN act,Hsp70 act,others
CCOC(=O)[C@]12Cc3ccc(C)cc3[C@H]1N(C1CCCCC1)C(=O)c1cc(OC)ccc12,-10,16*,·,·,·,GalR3 conf=45*;CNG parental=2.3*
O=C(Nc1ccc(Cl)c(Cl)c1)c1ccco1,8.2*,-8,4,4,·,SMARCA2 conf=3;VP16 Luc act=9.2*
O=C(NCCN1CCC2(CC1)C(=O)NCN2c1ccccc1)c1cccs1,-5,-6,·,·,·,
CC(C)(C)NC(=O)C1CN=C(c2ccccc2)c2cc(Cl)ccc2N1C(=O)C1CCC1 (configuration not stated),-4,·,·,·,·,
CCOC(=O)[C@]12Cc3cc(Cl)ccc3[C@H]1N(C)C(=O)c1cc(OC)ccc12,-5,-6,·,·,·,
COc1cccc(-c2ccc3c(c2)C2c4cnnn4-c4ccccc4C(=O)N2CC3)c1 (configuration not stated),0,-5,·,·,·,
COc1ccc(C2=CC(c3ccc4c(c3)OCO4)c3c(c4ccccc4oc3=O)O2)cc1OC (configuration not stated),1,36*,·,-2,·,GalR3 conf=42*;CNG parental=1
COc1ccc(C(CC(=O)c2ccc3c(c2)OCO3)c2c(O)c3ccccc3oc2=O)cc1OC (configuration not stated),0,-3,·,-1,·,
Cc1ccc(Cn2nc(C(=O)Nc3ccc(Br)cc3)cc2C)cc1,-4,92*,5,2,·,GalR3 conf=104*;CNG parental=1
Cc1nn(C)c(C)c1/C=C1/CC2C3CC=C4CC(O)CCC4(C)C3CCC2(C)C1=O (configuration not stated),3,14*,0,3,0,GalR3 conf=30*;CNG parental=0
COC1CC=C2CCN3CCC4=C(CC(=O)OC4)C23C1 (configuration not stated),-2,-2,·,·,·,
Oc1ccc(CC2CC3CCN2CC3)cc1O (configuration not stated),3,-1,-1,1,-1,
Brc1ccc2c(c1)-n1nncc1CNC2,2,-8,·,·,·,
COC(=O)C1=C[C@H]([C@@H](C)[C@H](OC)c2ccccc2Br)[C@@H]2[C@H]1c1ccccc1N2C,-5,·,·,·,·,
C=CCNC(=S)Nc1ccc(OC(=O)Nc2ccc(Cl)c(Cl)c2)cc1,-1,-10,·,4,·,
CN1CCN(c2ccc([N+](=O)[O-])c3no[n+]([O-])c23)CC1,-8,-7,-5,-15,·,
